Source: PubChem (National Center for Advancing Translational Sciences (NCATS))
In the library only some 9.3% were active in any assay of this set; here they are far more common.
ELG1 DNA repair – ELG1-dependent DNA repair inhibition; 330,000 tested, 2.3% active; AID 504467; HEK293T ELG1-luciferase reporter, luminescence, 16 h; DNA damage induced by 5-fluorouridine; Potency, µM (doses to about 46.1 µM), inactives show at the top dose activity change, negative = inhibition, hits mostly inhibitors; further: on the % scale 0 is the no-effect control and ±100 the full control effect; nearly all actives have a fitted effect of over 55% in size
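DMSO vehicle served as the neutral condition. Each well held 2,000 cells given 5-fluorouridine plus compound; after 16 hr at 37 °C/5% CO2, ONE-Glo was added and luciferase measured 30 min later.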
SMN2 splice up – SMN2 splice variant enhancement. Potency, µM (titrated, usually from 46.1 µM), inactives show top-dose activity change, positive = activation, hits mostly activators. HEK293 SMN2-luciferase splicing reporter, luminescence, 30-36 h. AID 1458. 210,000 tested, 2.8% active; further: % of control where 0% means no effect; nearly all actives have a fitted effect of over 55% in size
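qHTS luciferase splicing reporter: luminescence rises when SMN2 exon 7 is included in transfected HEK293 cells. Compound exposure lasted 30-36 h at 37C, with 4.5 mM final sodium butyrate as control, followed by a ONE-Glo read.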
Rab9 prom act – Rab9 promoter activation. Huh7 Rab9 promoter-luciferase reporter, luminescence, 24 h. Potency, µM (highest dose often 9.22 µM), without a hit: at the highest dose activation, negative = inhibition, most hits filed as activators. 320,000 tested, 2.8% active. AID 485297; further: % of control where 0% means no effect; nearly all actives have a fitted effect of over 60% in size
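Promoter activation is measured as luciferase luminescence in Huh7 cells stably transfected with a Rab9 promoter–luciferase construct, following 24 h compound exposure at 37 °C and 10 min reagent incubation at ambient temperature.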
NPC1 prom act – activates the NPC1 promoter. Potency, µM (highest dose often 9.22 µM), for inactives: top-dose activation, usual class: activators. Huh7 NPC1 promoter luciferase reporter, 24 h. 320,000 tested, 2.4% active; further: % of control where 0% means no effect; nearly all actives have a fitted effect of over 60% in size
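Stably transfected Huh7 (NPC1 promoter→luciferase), 1500 cells/well in Opti-MEM + 10% FBS, 2 h settle, then compound 24 h at 37 °C. Luminescence after 10 min with Amplite reagent.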
FLuc modulator – inhibits or activates purified firefly luciferase, miR-21 counter-screen; P08659; AID 588342; Potency, µM (highest dose often 57.5 µM), without a hit: at the top dose activity change, negative = inhibition, actives largely listed as inhibitors; purified FLuc, Km substrates, luminescence inhibition; 360,000 tested, 6.9% active;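 further: plate controls were vehicle for no effect and reference inhibitor for full effect; nearly all actives have a fitted effect of over 55% in size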
Target sequence (P08659 whole entry, looked up): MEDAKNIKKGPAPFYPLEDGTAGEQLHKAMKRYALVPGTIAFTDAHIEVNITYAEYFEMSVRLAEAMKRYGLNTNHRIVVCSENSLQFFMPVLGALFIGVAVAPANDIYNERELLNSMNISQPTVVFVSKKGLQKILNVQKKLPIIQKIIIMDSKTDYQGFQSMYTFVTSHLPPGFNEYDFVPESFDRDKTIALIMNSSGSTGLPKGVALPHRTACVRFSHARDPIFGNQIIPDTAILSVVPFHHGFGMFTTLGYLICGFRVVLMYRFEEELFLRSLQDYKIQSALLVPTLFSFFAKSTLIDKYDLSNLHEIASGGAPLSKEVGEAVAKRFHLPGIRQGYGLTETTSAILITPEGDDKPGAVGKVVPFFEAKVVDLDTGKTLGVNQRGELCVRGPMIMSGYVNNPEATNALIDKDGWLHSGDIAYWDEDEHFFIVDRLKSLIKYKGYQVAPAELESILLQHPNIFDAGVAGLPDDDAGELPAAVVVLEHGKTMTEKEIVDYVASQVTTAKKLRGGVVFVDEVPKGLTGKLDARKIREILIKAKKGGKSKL
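Biochemical qHTS of compounds, final roughly 60 µM downward over six points, against 10 nM purified firefly luciferase using Km concentrations of substrates (10 uM D-luciferin, 10 uM ATP) in Tris acetate pH 7.5 buffer; luminescence output.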
ELG1 genotox – inducers of genotoxicity in HEK293T ELG1-luciferase cells; HEK293T ELG1-luciferase reporter, luminescence, 16 h; Potency, µM (titrated, usually from 46 µM), inactives show top-dose activity change, positive = activation, hits mostly activators; 330,000 tested, 1.3% active; further: % of control where 0% means no effect; nearly all actives have a fitted effect of over 60% in size
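Screening used a luciferase reporter fused to human ELG1 in HEK293T cells. Luminescence was read on a CCD plate imager after 16 hr exposure and 30 min ONE-Glo incubation.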
Starred values were filed as active, the others as inactive; ? = inconclusive; . = no result shown; [ ] = dose if it differs, or a comment. The call rests on the fitted dose curve; in most records, active means well fitted curve in the direction sought with a large enough effect; inconclusive means small, poorly fitted or top-dose-only effect, or another doubt; inactive means no such curve, though single readings can be large; an effect the other way counts as inactive or inconclusive. Potency means the concentration at half of the fitted maximal effect.

SMILES	ELG1 DNA repair	SMN2 splice up	Rab9 prom act	NPC1 prom act	FLuc modulator	ELG1 genotox
CSc1ccc(CNc2ccccn2)cc1	?	12%	?	?	15µM*	?
N#Cc1ccc(/C=N/NC(=O)c2cc(-c3cccs3)nc3ccccc23)cc1	-20%	7%	-6%	-16%	6.7µM*	2%
CCc1ccccc1NC(=O)COC(=O)c1c(C)nsc1NC	0%	.	-32%	-19%	-1%	0%
COc1ccc2sc(NC(=O)c3ccco3)nc2c1	?	?	0.35µM*	0.5µM*	0.76µM*	?
CN(Cc1ccccc1)Cc1c[nH]c2ccccc12	-5%	-7%	0%	-3%	2%	-4%
CNC(=O)c1ccc(NC(=O)CC23CC4CC(CC(C4)C2)C3)cc1	9.2µM*	.	-4%	16%	-1%	-5%
Cc1nc(NC(=O)C2CC2)sc1C(=O)Nc1ccccc1Cl	?	.	2.5µM*	3.5µM*	?	13%
O=C(O)c1sc2cc(C(F)(F)F)cnc2c1-c1cccs1	-2%	6%	-10%	2%	11µM*	-8%
O=C(C1CCN(c2ncnc3c2nc2n3CCCCC2)CC1)N1CCN(c2ccc(F)cc2)CC1	7.3µM*	.	-8%	-4%	0%	-3%[9.26 µM]
Cc1cccc(NC(=O)COc2ccccc2)c1	?	17%	13%	2%	3%[2.3 µM]	?
COc1ccc(NC(=O)Nc2ccc(OCc3ccccc3)cc2)cn1	-1%	.	-1%	-2%	-1%	4%
COC(=O)c1cccc(NC(=O)c2cnoc2C)c1	?	5%	?	18%	24µM*	9%
O=C(Oc1ccc(-c2cnc3ccccc3n2)cc1)c1ccc(Br)o1	?	?	27%	?	?	9.2µM*
O=S(=O)(c1ccc2c(c1)OCCO2)N1CCN(c2nc3ccccc3s2)CC1	3%	-26%	0%	-5%	1%	-5%
Cc1ccnc2c1ccc1cccnc12	?	.	-19%	-17%	-12%	15%
Clc1ccc(CSc2ccc(-c3cccs3)nn2)cc1	.	.	.	.	0%	.
N#Cc1cccc(S(=O)(=O)NNC(=O)C23CC4CC(CC(C4)C2)C3)c1	0%	.	.	.	.	0%
O=C(CSCc1ccc(F)cc1)N1CCN(c2ccc(F)cc2)CC1	-14%	-17%	-3%	-3%	0%	0%
CCCC(=O)Nc1ccc(-c2nc3cc(C)c(C)cc3o2)cc1	?	11µM*	0.35µM*	0.35µM*	1.1µM*	?
COc1ccc(OC)c(S(=O)(=O)Nc2ccc(Oc3ccccc3)cc2)c1	-6%	.	-9%	-1%	-1%	-8%
CCOc1cc(C)c(Cl)cc1S(=O)(=O)n1cnc2ccccc21	0%	?	-6%	2%	-1%	2%
Cc1nc(-c2coc3cc(O)c(C)cc3c2=O)cs1	?	25µM*	?	?	0.95µM*	?
COc1cc2ccccc2cc1C(=O)Nc1cccc(-c2nc3cc(C)c(C)cc3o2)c1	.	-2%	.	.	1.2µM*	.
CCOC(=O)c1cccc(NS(=O)(=O)c2cc(Br)cc3c2N(C(=O)C2CC2)CC3)c1	.	-75%	.	.	?	.
Cc1ccc(S(=O)(=O)Cc2ccc(C(=O)N3CCN(Cc4ccccc4)CC3)o2)cc1	18µM*	-33%	-1%	7%	0%	-23%
SMILES	ELG1 DNA repair	SMN2 splice up	Rab9 prom act	NPC1 prom act	FLuc modulator	ELG1 genotox
O=C(NCCCO)c1nc2ccccc2s1	?	6%	3%	9%	-10%	16%
Cc1onc(-c2c(F)cccc2Cl)c1C(=O)N1CCN(c2ncc(Br)cn2)CC1	13µM*	.	-5%	-3%	-4%	-6%
C[C@@H](OC(=O)c1[nH]cnc1C(=O)NCc1ccc(CNC(=O)OC(C)(C)C)cc1)c1ccccc1	13µM*	.	.	.	.	-13%
N/C(=N\OC(=O)CCCOc1ccccc1)c1ccc(Br)cc1	10%	23%	4%	-1%	-1%	2%
O=C(N/C=C\c1ccccc1)NCc1ccc(Cl)cc1	-2%	0%	-4%	2%	2%	-3%
Cc1ccc2nc(-c3ccc(NC(=O)CN(c4ccccc4C)S(C)(=O)=O)cc3)sc2c1	?	11µM*	3.2µM*	?	2.4µM*	?
CCOC(=O)CNC(=O)CSc1ncnc2c1cnn2-c1ccc(Cl)cc1	-4%	16%	-2%	1%	-2%	12%
O=C(N1CCOCC1)n1nnc2ccccc21	3%	15%	-5%	-6%	-22%	-3%
CCn1nc(C)cc1-c1n[nH]c(=S)n1N	8%	-14%	-4%	-1%	-2%	1%
CN(C)S(=O)(=O)c1cccc(NC(=O)CCc2nc3sc4c(c3c(=O)[nH]2)CCCC4)c1	11µM*	.	-1%	-3%	?	-6%
Cc1ccc(C(=O)Nc2nc(-c3cccnc3)cs2)o1	-12%	16%	21%	19%	21µM*	1%
COc1ccc(-c2cc(C(=O)OCC(=O)N3CCOCC3)c3ccccc3n2)cc1	21µM*	.	.	.	.	1%
CCCC(=O)NC(=S)Nc1ccc(NC(=O)C(C)C)c(OC)c1	4%	.	2%	-5%	-11%	1%
COc1ccc(C(=O)NCc2ccc3[nH]c(C)cc3c2)cc1OC	?	19%	-5%	7%	-13%	-2%
Cc1ccc(OCCC(=O)N2CCN(c3ccc(O)cc3)CC2)cc1	7.3µM*	.	14%	28%	-3%	6%
O=C(CCn1c(=O)sc2ccccc21)Nc1nc2ccccc2s1	12%	3%	-3%	-4%	-19%	8%
COc1ccc(OCc2nc3ccccc3[nH]2)cc1	?	11µM*	0.56µM*	1.6µM*	3.4µM*	1.8µM*
Cc1nnc(SCC(=O)N2c3ccccc3C(C)(c3ccccc3)CC2(C)C)s1 (stereo unspecified)	-1%	-18%	-2%	-3%	3%	0%
